Assay results from ChEMBL document CHEMBL3988442, “University of Dundee, Small-Polar-MMV Screening Library” (2021).
Among all 69,000 compounds or so, about 950 (1.4%) showed an effect of 50% or more. The full list was thinned out, with strong results kept by preference.

test system: Mycobacterium tuberculosis; assay: Cornell M. t heat shock assay; assay type: functional, organism-based; parameters: dose or concentration left out as unconfirmed; note: in the data most compounds retested in dose-response had high values

Structure (SMILES) | Percent Effect
CN(CCCOc1ccccc1)Cc1nccn1C | -13.65%
Cc1nc(C(C)NC(=O)NCc2nccn2CC(C)C)cs1 (stereo not given) | 0.1192%
CCOC(=O)N1CC(=O)N(CCc2ccccc2)CC(O)C1 (stereo not given) | 15.03%
Cc1ccc(CN2CC[C@H]3NC(=O)CC[C@@H]32)o1.O=C(O)C(F)(F)F | -7.125%
CCCc1nc(CNC2(c3nccs3)CCCC2)cs1 | 94.85%
CCOC(=O)c1c(NC(=O)CN2CCN(C(C)=O)CC2)sc(C)c1C | -7.801%
Cc1oc(-c2nc(C#N)c(NC3CC3)o2)cc1S(=O)(=O)N1CCCC1 | -1.847%
Cn1ccc(C(=O)N2C[C@@H]3OCCN(c4ncccn4)[C@@H]3C2)n1.O=C(O)C(F)(F)F | -20%
CC(=O)N1N=C(c2ccco2)OC1C(=O)N(C)CCc1ccccc1 (stereo not given) | -2.033%
Cc1cccc(CN2CCC(NS(C)(=O)=O)CC2)n1 | 10.63%
COCCCNC(=O)CN(C)C(=O)c1ccccc1O | -10.97%
COC(=O)N1C[C@H]2CC[C@@H]1CN(Cc1cscn1)C2 | 1.905%
CCc1cc(C(F)(F)F)n2nc(C3CCCN3C3CCSCC3)cc2n1.O=C(O)CC(O)(CC(=O)O)C(=O)O (stereo not given) | 5.555%
O=C(O)C(F)(F)F.O=C(O)C(F)(F)F.O=C1N(c2cncnc2)CCC12CCCN(Cc1cccnc1)C2 (stereo not given) | -18.13%
c1ccc(OCc2nc(CNCCn3cccn3)cs2)cc1 | 46.73%
Cn1ccnc1CN1CCC2(CC1)CCN(c1ccccc1)C2=O.O=C(O)C(F)(F)F | 8.178%
CS(=O)(=O)N1C[C@H]2C[C@H](C(=O)N3CCOCC3)[C@@H](C1)O2 | 9.276%
COc1ccc(C)c(NC(=O)NCc2cccc(N(C)C)n2)c1 | 29.74%
COCCN1CCC(CNCc2c[nH]nc2C(C)(C)C)CC1 | -7.94%
COc1c(CNC(c2ccccc2F)c2nccn2C)c(C)nn1C (stereo not given) | -25.27%
COc1ccccc1N1CCC(CNCc2cccc(O)c2)C1 (stereo not given) | 14.53%
CCc1cc(N(C)Cc2ccncn2)n2nc(C)c(C)c2n1 | 89.97%
O=C(c1ccon1)N1CCc2ncnc(NCc3ccccn3)c2CC1 | 76.86%

Structure (SMILES) | Percent Effect
Cc1ccc(CNCc2nccn2C)c(OC(C)(C)C)c1 | 50.94%
CS(=O)(=O)c1ccc(C(=O)N2CCCC(n3ccnc3)C2)cc1 (stereo not given) | 8.305%
COCCN1CCC2(CC1)CC(NCc1ccc(C)s1)c1ccccc12.O=C(O)C(F)(F)F.O=C(O)C(F)(F)F (stereo not given) | 1.76%
CCN(CC)Cc1cn2c(n1)CN(C(=O)c1cnccn1)CC2.O=C(O)C(F)(F)F | -4.073%
CCc1cnc(N2CCC3(CC2)CN(c2cccnc2)C(=O)CO3)nc1.O=C(O)C(F)(F)F | -15.98%
O=C(c1cocn1)N1C[C@@H]2COC[C@]2(COc2cccnc2)C1 | 75.2%
Cc1nc(CN2CCCC(N(C)c3ccc(C#N)cn3)C2)no1 (stereo not given) | -30.96%
C1CC(CN2C[C@H]3CC[C@@H]2CN(Cc2noc(C4CCCC4)n2)C3)C1 | 69.475%
CN1CCCC(c2cncc(C(=O)NCc3ccccc3Cl)n2)C1.O=CO (stereo not given) | 5.616%
COc1ccccc1CN1CCCCC1c1n[nH]cc1-c1cc(C)no1.Cl (stereo not given) | 14.98%
O=C(NC1CC1)c1ccc2ccc(N3CCN(CC4CC4)CC3)n2c1 | 38.85%
O=C(O)C(F)(F)F.O=C(O)C(F)(F)F.c1cc(-c2ccc3nc(C4CCN(CC5CC5)CC4)nn3c2)ccn1 | -27.27%
COc1ccc(CN(Cc2ccccn2)Cc2cncn2C)cc1.O=C(O)CC(O)(CC(=O)O)C(=O)O | 72.33%
Clc1ccccc1C1(c2ccnc(C3CC3)n2)CCNCC1 | -18.26%
CN(C)C(=O)CN1C(=O)CCC12CCN(Cc1ccsc1)CC2.O=C(O)C(F)(F)F | -0.1041%
CCC(C)NC(=O)CS(=O)(=O)Cc1ccccc1Cl (stereo not given) | -5.393%
COc1c(CNC(c2cccc(F)c2)c2nccn2C)c(C)nn1C (stereo not given) | -20.66%
CC(C)(C)C(=O)N1C[C@H](c2ccsc2)[C@H]2CN(C3CCCC3)CC[C@H]21.Cl | -4.306%
Cc1ccsc1CN1CCn2c(COc3cccnc3)cnc2C1C.O=C(O)C(F)(F)F.O=C(O)C(F)(F)F (stereo not given) | 9.479%
CC(CNCc1ccc(F)cc1)Oc1ccccn1.Cl (stereo not given) | 4.534%
Cc1cc(N(C)C)nc(C2CCCN2)n1.Cl.Cl (stereo not given) | -13.2%
CCOCCCn1c(NC(=O)c2ccc(C)nc2)nc2ccccc21 | 25.39%
Cc1nc(CNCC2Cn3nncc3CO2)cs1.O=C(O)C(F)(F)F (stereo not given) | 3.892%

Structure (SMILES) | Percent Effect
O=C(Nc1cccc(F)c1)NC1CCN(Cc2ccncc2)CC1 | -8.889%
CCc1cc(NCCNC(=O)c2cccnc2)n2nc(C)c(C)c2n1 | -20.84%
COCCNC(=O)C[C@@H]1COC[C@H]2CN(CC3CCOCC3)C[C@@H]12.O=C(O)C(F)(F)F | -14.59%
CCOCc1cnc2n1CCN(C(=O)c1cn(C)c3ccccc13)C2C (stereo not given) | 8.997%
Cc1ccc(CN2CCC3(CC2)COCCN3S(C)(=O)=O)o1.O=C(O)C(F)(F)F | 38.18%
N#Cc1cc(NC(=O)c2ccsc2)ccc1N1CCC(O)CC1 | 11.62%
Cc1cc(CCC2CN(CC3(O)CCCCC3)CCO2)ncn1 (stereo not given) | -44.25%
CCCc1cc(NCCn2cccn2)n2ncnc2n1 | 8.061%
CCc1nnc2n1CC(CNCc1nc(C)c(C)o1)CC2 (stereo not given) | -15.23%
Cc1cnc(CN(C)C2CCN(CC(=O)N(C)c3nccs3)C2)o1 (stereo not given) | 15.65%
CCc1n[nH]c(C(=O)NCCn2ccc(C)n2)c1C | -5.809%
Cc1ccc(CN2CCn3c(CN(C)C(C)C)cnc3C2)s1.O=C(O)C(F)(F)F.O=C(O)C(F)(F)F | -14.26%
Cc1cccc(OCCCNC(=O)Cn2ccc(C)cc2=O)c1 | 9.396%
COc1ncccc1CN1C[C@@H]2COC[C@]2(CNS(C)(=O)=O)C1.O=C(O)C(F)(F)F.O=C(O)C(F)(F)F | -54.94%
COCCN1C[C@@H]2[C@@H](OC)CCN(Cc3cccs3)[C@@H]2C1.O=C(O)C(F)(F)F.O=C(O)C(F)(F)F | -45.94%
COc1ccc(CN(C(=O)C2CCCS2)c2ccncc2)cc1 (stereo not given) | 99.59%
COCCNC(=O)[C@@]12CCO[C@@H]1CCN(Cc1cc(C)on1)C2.O=C(O)C(F)(F)F | -5.953%
COCC1CN(c2ccncn2)Cc2cnn(CC3CCCC3)c21.O=C(O)C(F)(F)F.O=C(O)C(F)(F)F (stereo not given) | 3.159%
Cc1nccn1Cc1cccc(CNC(=O)c2ccn(C)c(=O)c2)c1 | -21.74%
COc1ccnc(CN2CCCC(CCc3ccc(F)cc3)C2)c1OC (stereo not given) | 80.3%
O=C(O)C(F)(F)F.O=c1cc(CNS(=O)(=O)C2CC2)nc2n1CCCN(CC1CC1)C2 | 21.63%
CC(C)COc1ccccc1C(N)CC(C)C (stereo not given) | -26.57%
CNC(C(=O)OC)c1cc(F)ccc1F.Cl (stereo not given) | 1.092%

Structure (SMILES) | Percent Effect
CCCc1noc(CS(=O)(=O)CC(=O)NC(C)CCC)n1 (stereo not given) | 60.91%
Cc1nc(-n2nc(C3CC3)cc2NC(=O)C(C)C)[nH]c(=O)c1C | 96.45%
CCCNC(=O)Cn1c(-n2nc(C)cc2C)nc(CCC)cc1=O | 96.63%
Br.CCOc1ccc(N(CC(=O)c2ccccc2)C2=NCCCCC2)cc1 | 104.1%
Cc1nc(CN2CCC3(C2)CN(Cc2ccco2)C3)cs1 | 18.48%
CC(Cn1cccn1)NCc1nc(-c2ccccc2Cl)no1 (stereo not given) | 1.662%
COC(=O)N1CCC(Nc2cccc(F)c2C#N)CC1 | 83.06%
O=C(CNc1cccc(S(=O)(=O)C(F)F)c1)NCc1ccco1 | 18.67%
O=C(NCC1CCOC1)Nc1ccc(OCC(F)(F)F)nc1 (stereo not given) | 3.959%
CCCn1ncc(-c2ccnc(NC3CCCc4ccccc43)n2)c1C (stereo not given) | 27.79%
CS(=O)(=O)N1CC(=O)N(CCCc2ccccc2)CC(O)C1 (stereo not given) | -9.009%
CCc1ccc(CN2CCC3(CC2)CC(N2CCN(C)CC2)CO3)cc1.O=C(O)C(F)(F)F (stereo not given) | 2.884%
O=C(O)C(F)(F)F.c1ccc(N2CCCC3(CCN(Cc4cccs4)C3)C2)nc1 (stereo not given) | -4.42%
CCc1cc(N2CCC(n3cc(C(=O)NC4CC4)nn3)CC2)ncn1 | 51.27%
COc1ccc(CNC(C)c2cccc(Br)c2)c(OC)c1OC.Cl (stereo not given) | -10.84%
c1sc(C2CCCCC2)nc1CN1CCn2c(nnc2C2CC2)C1 | 7.076%
Cl.Fc1ccccc1CNc1ccnc(C2CCNCC2)c1 | -7.114%
Cc1cc(-n2cnnn2)n2ncnc2n1 | -4.919%
COCC1COCCC12CCN(Cc1nccs1)CC2.O=C(O)C(F)(F)F (stereo not given) | 8.236%
Cn1ncc2c1CN(Cc1cccnc1)CC2COCC1CC1.O=C(O)C(F)(F)F.O=C(O)C(F)(F)F.O=C(O)C(F)(F)F (stereo not given) | -6.244%
Cc1occc1C(=O)NCC(=O)NCCOc1ccc2c(c1)CCC2 | 50.55%
